# Target: C9orf37
# Assay: pooled miR-30 sensor sort-seq; sequence = guide strand
# Conditions: shRNA
# Also: reference of the scale not given here.
row,Sequence,sensor-assay potency score (higher = more potent)
1,TACCTTATCTATAAAATGCACA,-0.634
2,TCCAGTTCTCCTTTAGGGCGAA,-0.959
3,TATCTATAAAATGCACAGGACC,-1.69
4,TTATCTATAAAATGCACAGGAC,-1.03
5,AAATGCACAGGACCAGGCCGGG,-1.34
6,ATGGTGGTGAAGAAGGCTCTGG,-0.917
7,TTACCTTATCTATAAAATGCAC,-0.752
8,TCTGTGGAACAGCATTTCTCAA,-1.65
9,TTCTCCTTTAGGGCGAAGGGGT,-1.42
10,TTCTGTGGAACAGCATTTCTCA,-0.352
11,TCAAATTCCAGTTCTCCTTTAG,-1.07
12,TTTGTCAGTTACCTTATCTATA,-0.888

# Target: C9orf72
# Assay: as above
# Conditions: shRNA
row,Sequence,sensor-assay potency score (higher = more potent)
1,TATTTCTTCAGGAACACTGTGT,0.74
2,TATATTGTAAACATAGGTCTGT,0.698
3,TTTCACTAGAGTGTCTCTGTGT,0.565
4,TACATCTATAGCACCACTCTCT,-0.415
5,TAAATCAAGGTCTATCTTCAGG,-0.851
6,TAATCTATCAACACACACTCTA,0.268
7,TTAATCTATCAACACACACTCT,-0.521
8,TATGCATCCATATTCTTCCTTT,-0.33
9,TTACAGGAATCACTTCTCCAGT,-1.29
10,TTGACATCCACATCTATGTGTG,-0.37
11,TACAGTAATTCTACACACCAAA,-0.818
12,TAAAATAAACAAAACACCCTAA,0.0855

# Target: C9orf93
# Assay: as above
# Conditions: shRNA
row,Sequence,sensor-assay potency score (higher = more potent)
1,TTAACTCTTTATTAACATCAGC,-1.03
2,TTTGCTTCTGCAACGATGCTGT,0.756
3,TTGTCTTTGCTTGAAGTTCTGA,0.0324
4,TTTGGTAAAGGTGTCTTCCTGA,0.821
5,TTGGTTGTTATTTCTAACTTTT,-0.955
6,TTTAGTGTGAGAGTCTATCTTC,0.39
7,TAAACAACGCAACTGCTCCTTT,0.206
8,TTGCACAGCAGTATCTTGCTCC,0.17
9,TTAATTGTACTGTTAACTCTTC,-0.0565
10,TTCCTTTCTAGCAACAGCTAGG,-0.694
11,TTGAATGGTCTCGTGATCCTAT,0.611

# Target: CA4
# Assay: as above
# Conditions: shRNA
row,Sequence,sensor-assay potency score (higher = more potent)
1,TCCAGCAACATCATCACTGAGT,-1.67
2,TTCCTTGTCGTAGTACAGCTTC,-0.302
3,TTGCTTCTTATCGTAGCCAGAG,-0.919
4,TCACTGTCTGTTCCTTGTCGTA,-1.4
5,TTATATGGCAAGTCGGACCAGT,0.112
